TLR9-MyD88 inh: inhibitors of TLR9-MyD88 association in cells, primary screen, cell-based, CHO, BLA complementation, fluorescence | CCF4 FRET ratio | inhibition, % at 4.98 µM | Toll-like receptor 9 (Homo sapiens) + Myeloid differentiation primary response protein … | 340,000 compounds, 0.21% hits;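 active = inhibition above the mean over all tested compounds plus 3 SD, cut at about 21% in these data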
TLR4 MyD88 comp: inhibitors of TLR4-MyD88 association in cells, primary screen, cell-based, HeLa CL3-4, BLA complementation, FRET ratio | inhibition, % at 8.4 µM | HeLa CL3-4 TLR4/MyD88 BLA complementation | 200,000 compounds, 0.18% hits; in the data active = inhibition above about 25%
Beta2AR agonist: beta2AR agonists driving receptor internalization, primary screen, cell-based, FAP fluorogen, flow cytometry | Am2.2-beta2AR cells | response, % (no concentration beside the values) | Beta-2 adrenergic receptor (Homo sapiens), P07550 | 340,000 compounds, 0.43% hits;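 active = response above a set limit, near 3 SD of response in nonfluorescent compounds, cut at about 42% in these data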
NOD2-RIPK2 inh: NOD2-RIPK2 binding disruptors in cells, primary screen, fluorescence, CHO cells, BLA complementation. CCF4 ratio. AID 624267, 2012. Receptor-interacting serine/threonine-protein kinase 2 (Homo sapiens), O43353. 360,000 compounds, 0.38% hits. inhibition, % at 4.98 µM; in the data active = inhibition above about 21%
NTR1 agonist: agonists of human NTR1, primary screen, imaging, U2OS cells, beta-arrestin-GFP, high content | 330,000 compounds, 0.17% hits | NTR1-U2OS beta-arrestin-GFP spot imaging, agonist mode | Neurotensin receptor type 1 (Homo sapiens), P30989 | activation, % at 20 µM;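 active = activation at or above 40% of the spot to cytoplasm intensity ratio, with at least 20 cells analyzed; inconclusive = wells under 20 cells, flagged as cytotoxic or low count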
Bfl-1 A1 inh: caspase 3/7 activation in MEF A1-2A-BIM cells, primary screen, A1 inhibitor project, cell-based, luminescence, HTS; caspase activation, % (test concentration not listed); Caspase-Glo 3/7 luminescence, 3 h; percent of clofoctol response, vehicle zero; 330,000 compounds, 0.066% hits;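 active = over half of replicate activation scores above 10%, or exactly half above 10 with the replicate mean above 10; inconclusive = replicate mean below 10 yet half the replicates above 10; inactive = over half of replicates below 10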
Of the large screens only hits and unclear results are named; the others gave an inactive call. Sampled rows, rich in hits. Any-hit rate of the full collection: about 0.97%.

N#Cc1ccccc1OCC(=O)OCC(=O)Nc1ccc2c(c1)OCO2	none (no result: TLR4 MyD88 comp)
Cc1nn(-c2ccccc2)c(C)c1C(=O)OCC(=O)Nc1ccc(C(N)=O)cc1	none (no result: TLR4 MyD88 comp, Beta2AR agonist, NTR1 agonist, Bfl-1 A1 inh)
CCOC(=O)C1=C(C)N(c2ccc(C)cc2)C(=O)/C1=C\c1cccs1	none
C#CCOCCOCCOCCNc1nc(N2CCN(C(=O)CCCCCCCCCCNC(=O)[C@H](CCCCN)n3cc(C[C@@H](C)CC)nn3)CC2)nc(N2CCN(C(=O)CCCCCCCCCCNC(=O)[C@@H]([C@H](C)O)n3cc(C)nn3)CC2)n1	Beta2AR agonist 77, NOD2-RIPK2 inh 35 (no result: TLR4 MyD88 comp)
COc1ccc(N2CC(C(=O)N[C@@H](CC(C)C)C(=O)NC3CCCCC3)CC2=O)cc1 (stereo not given in full)	none (no result: TLR4 MyD88 comp)
CCOC(=O)c1cnn2c(N)c(C#N)cnc12	none
C=CCOC(=O)C1=C(C)NC(SCC(=O)N(CC)CC)=C(C#N)C1c1ccccc1 (stereo not given)	none
O=C1Nc2ccc(Br)cc2/C1=C/C(=O)c1ccc2c(c1)OCO2	Beta2AR agonist 54.7, NTR1 agonist 55.4, Bfl-1 A1 inh inconclusive (no result: TLR4 MyD88 comp)
CNC(CC(=O)c1ccc([N+](=O)[O-])cc1)C(Cl)(Cl)Cl (stereo not given)	Beta2AR agonist 91.0 (no result: NTR1 agonist)
Cc1oc2c(c1C(=O)c1ccccc1)C(=O)C(=O)c1ccccc1-2	Beta2AR agonist 98.5
N#Cc1sc2nc(-c3ccccc3)cc(C(F)(F)F)c2c1N	none (no result: NTR1 agonist, Bfl-1 A1 inh)
COc1ccccc1Oc1cc(F)nc(N)n1	none
N#CC(C#N)=C1C=CC=CN1/C(=C\c1ccccc1)C(=O)c1cccs1	Beta2AR agonist 87.7
CCCCCOc1ccccc1C(=O)NCCCC(=O)O	none
COc1ccc(C(=O)NNC(=O)c2ccccc2[N+](=O)[O-])cc1Br	none
COc1ccccc1NC(=O)c1cc2c(CO)cnc(C)c2oc1=Nc1cccc(C(N)=O)c1	Beta2AR agonist 58 (no result: TLR4 MyD88 comp)
O=C1/C(=C/c2ccncc2)CCC/C1=C\c1ccncc1	Beta2AR agonist 47 (no result: NTR1 agonist, Bfl-1 A1 inh)
COc1ccc(-c2sc3ccccc3c2-c2ccc(OCCN3CCCCC3)cc2)cc1	none (no result: TLR4 MyD88 comp)
CCCc1[nH]c(=O)c(C#N)c2c1COC(C)(C)C2	none
CCN(CC)CCCN=C1N[C@@H](c2cccc(F)c2)C(C(=O)OC)=C(C)N1Cc1ccccc1	Beta2AR agonist 65.9 (no result: TLR4 MyD88 comp)
Cc1cc(C(C#N)c2ccc(Cl)cc2)c(Cl)cc1NC(=O)c1cc(I)cc(I)c1O (stereo not given)	Bfl-1 A1 inh 5.8 (no result: TLR4 MyD88 comp)
CCc1ccc(NC2=NCC(c3ccccc3)S2)cc1 (stereo not given)	Beta2AR agonist 66.6
COC(=O)c1ccc[n+](CCc2c[nH]c3ccccc23)c1	none (no result: TLR4 MyD88 comp)
COc1ccc(-c2nc(CS(=O)(=O)CC(=O)NCCc3ccc(C)cc3)c(C)o2)cc1	none (no result: TLR4 MyD88 comp)
Cc1cccc2c1c1ccc3c(c1n2C)C(=O)C=CC3=O	Beta2AR agonist 88.5 (no result: TLR4 MyD88 comp, NTR1 agonist, Bfl-1 A1 inh)
Cc1cccc(C2(c3cccc(C)c3)OC(=O)c3ccccc32)c1	none
COc1ccc(C(=O)c2[nH]c(N)c(C(=O)NCCc3c[nH]c4ccccc34)c2-c2c(F)cccc2Cl)cc1	none (no result: TLR9-MyD88 inh, TLR4 MyD88 comp, Beta2AR agonist, NTR1 agonist, Bfl-1 A1 inh)
Cc1ccc(-c2nn(-c3ccccc3)cc2C=C2SC(=S)N(CCS(=O)(=O)O)C2=O)cc1	none (no result: TLR9-MyD88 inh, TLR4 MyD88 comp, Beta2AR agonist, NTR1 agonist, Bfl-1 A1 inh)
Cc1ccc(Nc2cc(C)nn2-c2nc(C)cc(=O)[nH]2)cc1	TLR9-MyD88 inh 41, NOD2-RIPK2 inh 53
CCOC(=O)C1=C(C)N(c2ccccc2)C(=O)/C1=C\c1cccs1	Beta2AR agonist 91.2
CC(C)(C)NC(=O)c1cccnc1Sc1ccccc1	none
CCN(CC)CCN(C(=O)c1cc2c(ccc3ccccc32)oc1=O)c1nc2cc3c(cc2s1)OCCO3	Bfl-1 A1 inh 7.2 (no result: TLR4 MyD88 comp)
COc1ccc(C(=O)N(Cc2ccco2)Cc2cccs2)c(O)c1	none
CN1CCN(Cc2c(O)ccc3cc(-c4ccccn4)c(=O)oc23)CC1	Beta2AR agonist 68.8
CCCCCc1cc(=O)oc2c(C(CCN3CCCC(C)C3)c3ccc(OC)cc3)c(OC)cc(OC)c12 (stereo not given)	none (no result: TLR4 MyD88 comp)
N#C/C(=C\c1c[nH]c2ccc(Br)cc12)c1ccccn1	NTR1 agonist 51.0 (no result: TLR4 MyD88 comp)
COc1cccc(-c2noc(-c3cccs3)n2)c1	none
Cc1ccc(-c2nn(-c3ccccc3)cc2C=C2C(=O)CC(C)(C)CC2=O)cc1	NTR1 agonist 46.0
CC(OC(=O)c1nsc(Cl)c1Cl)C(=O)NC1CCCCC1 (stereo not given)	none (no result: TLR4 MyD88 comp)
COc1ccc(C(=O)/C(C#N)=N/Nc2ccc([N+](=O)[O-])cc2)cc1	Beta2AR agonist 46.5
Fc1ccccc1NC(=S)N1CCN(C/C=C/c2ccccc2)CC1	Beta2AR agonist 56.1
O=C(Cc1csc(Nc2nc(=S)[nH]c3ccccc23)n1)NCc1ccc(Cl)cc1	none
CC(C)NC[C@H](O)c1ccc(O)c(O)c1	none (no result: TLR4 MyD88 comp, Beta2AR agonist)
Cc1cc(N2C(=O)C=CC2=O)c([N+](=O)[O-])cc1C	NOD2-RIPK2 inh 21.9
O=C(O)c1ccc(NC2=C/C(=N/S(=O)(=O)c3cccs3)c3ccccc3C2=O)cc1	none (no result: TLR4 MyD88 comp, Beta2AR agonist, NTR1 agonist, Bfl-1 A1 inh)
CCCCNC(=O)CNC(=S)N(Cc1ccccc1)Cc1cccnc1	Beta2AR agonist 52
c1ccc(CCc2ccccc2-c2nc(-c3ccccn3)no2)cc1	none
CC(=O)C1=C(C)NC(SCC(=O)c2cc(Cl)ccc2Cl)=C(C#N)C1c1ccco1 (stereo not given)	NOD2-RIPK2 inh 21.3
O=C1OC(c2ccccc2)=NC12CC2c1ccc(Cl)cc1 (stereo not given)	none
CC(C)[C@H](NC(N)=O)C(=O)Nc1ccc(Oc2ccccc2)cc1	none
COc1ccc(-c2ccc3c(c2)S(=O)(=O)c2cccc(C(=O)NCc4cccc(OC(F)(F)F)c4)c2C3=O)cc1OC	Bfl-1 A1 inh 39 (no result: TLR4 MyD88 comp)
CC(C)(C)OC(=O)N1CCCC1C(=O)NCCc1ccccc1 (stereo not given)	Beta2AR agonist 54.6

Assay outcomes from PubChem BioAssay.
